# From ChEMBL document CHEMBL2218924, “A broad activity screen in support of a chemogenomic map for kinase signalling research and drug discovery” (Biochem J, 2013)
# What was measured:
# [1] = target: Protein kinase C eta type (Homo sapiens) (UniProt P24723); details: at 10 µM
# [2] = target: Protein kinase C theta type (Homo sapiens) (UniProt Q04759); details: at 1 µM
# [3] = target: Protein kinase C theta type (Homo sapiens) (UniProt Q04759); details: at 10 µM
# [4] = target: T1, cGMP-dependent protein kinase 1 (Homo sapiens) (UniProt Q13976); details: at 1 µM
# T1 sequence (whole entry): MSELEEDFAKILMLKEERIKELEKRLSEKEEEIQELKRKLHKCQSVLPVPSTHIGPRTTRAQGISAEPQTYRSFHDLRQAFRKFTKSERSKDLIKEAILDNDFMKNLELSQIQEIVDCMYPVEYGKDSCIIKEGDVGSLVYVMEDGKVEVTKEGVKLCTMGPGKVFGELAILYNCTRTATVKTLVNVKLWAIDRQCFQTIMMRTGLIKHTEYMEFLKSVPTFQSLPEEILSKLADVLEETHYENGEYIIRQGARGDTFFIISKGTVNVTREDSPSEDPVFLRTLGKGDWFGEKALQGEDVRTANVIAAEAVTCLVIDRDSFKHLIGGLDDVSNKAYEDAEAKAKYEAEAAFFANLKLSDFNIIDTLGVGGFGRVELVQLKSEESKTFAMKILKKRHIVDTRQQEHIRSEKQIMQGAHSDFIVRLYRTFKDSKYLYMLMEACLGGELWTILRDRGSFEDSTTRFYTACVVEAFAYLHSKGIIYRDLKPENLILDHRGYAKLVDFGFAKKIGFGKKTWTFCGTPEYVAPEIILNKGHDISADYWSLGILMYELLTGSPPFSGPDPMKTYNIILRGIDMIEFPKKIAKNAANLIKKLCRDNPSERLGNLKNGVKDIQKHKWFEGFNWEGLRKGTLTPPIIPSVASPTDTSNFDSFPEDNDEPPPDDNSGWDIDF
# [5] = target: T1, cGMP-dependent protein kinase 1 (Homo sapiens); details: at 10 µM
# [6] = target: Serine/threonine-protein kinase N2 (Homo sapiens) (UniProt Q16513); details: at 1 µM
# [7] = target: Serine/threonine-protein kinase N2 (Homo sapiens) (UniProt Q16513); details: at 10 µM
# [8] = target: T2, Serine/threonine-protein kinase D2 (Homo sapiens) (UniProt Q9BZL6); details: at 10 µM
# T2 sequence (whole entry): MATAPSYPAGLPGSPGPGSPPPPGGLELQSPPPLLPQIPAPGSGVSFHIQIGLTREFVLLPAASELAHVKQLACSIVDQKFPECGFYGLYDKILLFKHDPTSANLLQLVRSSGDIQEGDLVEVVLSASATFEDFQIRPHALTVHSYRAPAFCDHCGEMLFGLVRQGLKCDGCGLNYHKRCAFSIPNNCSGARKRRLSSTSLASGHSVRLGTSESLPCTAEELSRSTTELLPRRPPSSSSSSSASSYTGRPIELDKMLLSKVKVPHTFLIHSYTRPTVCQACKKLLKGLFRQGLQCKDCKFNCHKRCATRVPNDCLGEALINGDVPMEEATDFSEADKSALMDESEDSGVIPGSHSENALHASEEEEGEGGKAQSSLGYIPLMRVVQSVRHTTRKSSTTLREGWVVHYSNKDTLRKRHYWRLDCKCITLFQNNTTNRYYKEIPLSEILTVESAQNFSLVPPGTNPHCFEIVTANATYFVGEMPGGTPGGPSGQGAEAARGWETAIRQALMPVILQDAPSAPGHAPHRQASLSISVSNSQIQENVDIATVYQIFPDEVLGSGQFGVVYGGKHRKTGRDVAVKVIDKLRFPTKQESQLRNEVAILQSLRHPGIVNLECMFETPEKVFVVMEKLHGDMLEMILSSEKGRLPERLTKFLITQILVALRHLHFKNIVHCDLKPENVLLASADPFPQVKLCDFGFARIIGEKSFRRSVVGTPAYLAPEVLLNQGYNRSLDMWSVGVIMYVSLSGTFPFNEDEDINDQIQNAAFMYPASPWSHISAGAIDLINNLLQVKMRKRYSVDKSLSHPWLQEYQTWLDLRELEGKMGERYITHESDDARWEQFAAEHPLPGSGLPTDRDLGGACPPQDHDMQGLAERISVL
# [9] = target: T3, MAP kinase-activated protein kinase 5 (Homo sapiens) (UniProt Q8IW41); details: at 1 µM
# T3 sequence (whole entry): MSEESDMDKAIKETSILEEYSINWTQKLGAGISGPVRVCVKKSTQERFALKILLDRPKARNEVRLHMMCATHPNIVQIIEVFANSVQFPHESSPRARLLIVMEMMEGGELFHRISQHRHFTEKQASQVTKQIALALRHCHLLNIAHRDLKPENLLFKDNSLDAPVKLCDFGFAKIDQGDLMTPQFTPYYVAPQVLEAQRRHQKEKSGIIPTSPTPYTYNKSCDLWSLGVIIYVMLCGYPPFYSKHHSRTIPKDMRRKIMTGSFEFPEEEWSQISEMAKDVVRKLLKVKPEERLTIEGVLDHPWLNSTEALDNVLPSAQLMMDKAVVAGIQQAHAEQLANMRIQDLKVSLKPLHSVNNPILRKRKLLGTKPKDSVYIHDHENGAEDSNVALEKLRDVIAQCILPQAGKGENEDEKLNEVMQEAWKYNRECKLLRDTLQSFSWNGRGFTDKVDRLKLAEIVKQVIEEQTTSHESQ
# [10] = target: T3, MAP kinase-activated protein kinase 5 (Homo sapiens); details: at 10 µM
# [11] = target: T4, Serine/threonine-protein kinase D1 (Homo sapiens) (UniProt Q15139); details: at 1 µM
# T4 sequence (whole entry): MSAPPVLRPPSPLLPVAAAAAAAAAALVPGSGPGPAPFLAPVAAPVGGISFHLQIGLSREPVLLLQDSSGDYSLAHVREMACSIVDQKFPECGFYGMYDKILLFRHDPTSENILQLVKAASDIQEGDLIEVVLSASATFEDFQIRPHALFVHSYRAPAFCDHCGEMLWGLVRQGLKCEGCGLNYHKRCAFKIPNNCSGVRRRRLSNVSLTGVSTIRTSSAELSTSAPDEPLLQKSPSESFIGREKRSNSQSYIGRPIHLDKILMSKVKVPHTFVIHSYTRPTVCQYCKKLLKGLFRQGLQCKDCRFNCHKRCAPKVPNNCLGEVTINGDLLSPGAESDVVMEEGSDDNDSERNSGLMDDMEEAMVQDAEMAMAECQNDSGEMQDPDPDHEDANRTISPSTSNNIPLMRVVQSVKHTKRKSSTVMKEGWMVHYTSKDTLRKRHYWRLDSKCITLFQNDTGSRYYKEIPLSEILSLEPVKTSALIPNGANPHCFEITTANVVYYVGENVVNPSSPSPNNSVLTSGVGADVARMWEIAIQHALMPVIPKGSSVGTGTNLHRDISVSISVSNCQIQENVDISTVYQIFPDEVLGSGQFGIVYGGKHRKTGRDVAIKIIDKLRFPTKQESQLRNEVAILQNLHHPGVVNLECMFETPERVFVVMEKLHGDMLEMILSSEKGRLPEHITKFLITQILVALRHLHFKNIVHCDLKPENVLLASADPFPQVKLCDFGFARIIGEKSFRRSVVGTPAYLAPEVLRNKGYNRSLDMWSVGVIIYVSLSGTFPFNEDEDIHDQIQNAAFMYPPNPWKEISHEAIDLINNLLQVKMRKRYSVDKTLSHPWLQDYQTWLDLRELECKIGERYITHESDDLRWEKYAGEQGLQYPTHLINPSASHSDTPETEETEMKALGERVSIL
# [12] = target: T1, cGMP-dependent protein kinase 1 (Homo sapiens); details: at 1 µM; remark: listed apart in the source
# [13] = target: T1, cGMP-dependent protein kinase 1 (Homo sapiens); details: at 10 µM; remark: listed apart in the source
# [14] = target: T4, Serine/threonine-protein kinase D1 (Homo sapiens); details: at 10 µM
# [15] = target: Protein kinase C eta type (Homo sapiens) (UniProt P24723); details: at 1 µM
# [16] = target: Tyrosine-protein kinase FRK (Homo sapiens) (UniProt P42685); details: at 10 µM
# [17] = target: Tyrosine-protein kinase FRK (Homo sapiens) (UniProt P42685); details: at 1 µM
# [18] = target: T5, Protein kinase C iota type (Homo sapiens) (UniProt P41743); details: at 1 µM
# T5 sequence (whole entry): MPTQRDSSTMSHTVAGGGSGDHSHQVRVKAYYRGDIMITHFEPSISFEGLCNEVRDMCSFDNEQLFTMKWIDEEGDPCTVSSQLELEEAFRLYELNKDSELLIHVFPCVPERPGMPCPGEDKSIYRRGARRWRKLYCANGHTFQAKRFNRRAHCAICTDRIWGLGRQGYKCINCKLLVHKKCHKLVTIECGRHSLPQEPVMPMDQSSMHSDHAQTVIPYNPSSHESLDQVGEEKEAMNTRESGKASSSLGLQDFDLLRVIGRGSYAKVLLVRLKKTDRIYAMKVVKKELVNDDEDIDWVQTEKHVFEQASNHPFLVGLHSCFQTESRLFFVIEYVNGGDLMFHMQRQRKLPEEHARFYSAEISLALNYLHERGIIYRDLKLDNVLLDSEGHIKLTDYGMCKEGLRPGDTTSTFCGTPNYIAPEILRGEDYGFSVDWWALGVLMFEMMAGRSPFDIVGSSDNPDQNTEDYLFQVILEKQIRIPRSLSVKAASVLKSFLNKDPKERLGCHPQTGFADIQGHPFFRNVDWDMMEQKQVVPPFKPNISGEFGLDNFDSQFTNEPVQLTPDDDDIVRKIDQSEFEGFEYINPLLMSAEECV
# [19] = target: T5, Protein kinase C iota type (Homo sapiens); details: at 10 µM
# Serine/threonine-protein kinase N2 (Homo sapiens), sequence (Q16513 whole entry, looked up): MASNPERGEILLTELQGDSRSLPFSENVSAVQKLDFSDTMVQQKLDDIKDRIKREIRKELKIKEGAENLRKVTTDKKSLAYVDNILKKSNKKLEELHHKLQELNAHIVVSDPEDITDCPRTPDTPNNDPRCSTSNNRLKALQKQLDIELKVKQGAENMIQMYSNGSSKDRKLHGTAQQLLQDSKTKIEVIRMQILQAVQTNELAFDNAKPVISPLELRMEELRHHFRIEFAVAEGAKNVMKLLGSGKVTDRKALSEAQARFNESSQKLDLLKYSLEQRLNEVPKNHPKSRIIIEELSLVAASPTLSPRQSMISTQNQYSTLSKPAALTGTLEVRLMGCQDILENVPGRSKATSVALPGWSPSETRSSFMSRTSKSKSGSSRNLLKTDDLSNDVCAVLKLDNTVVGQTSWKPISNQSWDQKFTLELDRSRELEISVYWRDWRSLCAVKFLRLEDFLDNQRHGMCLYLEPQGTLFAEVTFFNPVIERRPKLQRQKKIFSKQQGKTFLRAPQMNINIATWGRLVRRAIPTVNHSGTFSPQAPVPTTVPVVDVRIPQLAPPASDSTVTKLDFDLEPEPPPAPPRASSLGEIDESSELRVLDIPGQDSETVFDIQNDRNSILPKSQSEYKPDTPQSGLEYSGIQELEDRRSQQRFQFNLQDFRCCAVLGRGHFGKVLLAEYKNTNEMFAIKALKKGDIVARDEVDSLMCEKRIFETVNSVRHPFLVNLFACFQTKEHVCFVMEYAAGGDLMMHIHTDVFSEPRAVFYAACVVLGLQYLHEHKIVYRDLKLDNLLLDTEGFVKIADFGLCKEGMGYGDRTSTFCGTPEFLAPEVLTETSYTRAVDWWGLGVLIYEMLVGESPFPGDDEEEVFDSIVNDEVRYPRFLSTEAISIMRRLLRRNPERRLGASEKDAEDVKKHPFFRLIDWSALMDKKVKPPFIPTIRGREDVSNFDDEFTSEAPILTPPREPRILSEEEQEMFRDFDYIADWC
# Tyrosine-protein kinase FRK (Homo sapiens), sequence (P42685 whole entry): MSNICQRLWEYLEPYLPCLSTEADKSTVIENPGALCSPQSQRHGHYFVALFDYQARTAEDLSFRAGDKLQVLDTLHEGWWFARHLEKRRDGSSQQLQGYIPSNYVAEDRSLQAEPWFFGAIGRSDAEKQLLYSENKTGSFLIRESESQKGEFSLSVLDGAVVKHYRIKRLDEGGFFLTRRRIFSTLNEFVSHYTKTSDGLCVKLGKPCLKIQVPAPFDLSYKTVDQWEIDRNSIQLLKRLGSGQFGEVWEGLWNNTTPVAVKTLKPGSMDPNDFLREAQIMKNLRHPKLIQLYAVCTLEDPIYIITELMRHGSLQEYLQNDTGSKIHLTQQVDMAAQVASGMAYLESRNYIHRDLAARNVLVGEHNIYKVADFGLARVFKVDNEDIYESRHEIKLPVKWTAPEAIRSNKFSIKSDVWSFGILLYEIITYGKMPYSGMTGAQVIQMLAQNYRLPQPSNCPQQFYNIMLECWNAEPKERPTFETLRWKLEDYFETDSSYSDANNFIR
# Protein kinase C theta type (Homo sapiens), sequence (Q04759 whole entry, looked up): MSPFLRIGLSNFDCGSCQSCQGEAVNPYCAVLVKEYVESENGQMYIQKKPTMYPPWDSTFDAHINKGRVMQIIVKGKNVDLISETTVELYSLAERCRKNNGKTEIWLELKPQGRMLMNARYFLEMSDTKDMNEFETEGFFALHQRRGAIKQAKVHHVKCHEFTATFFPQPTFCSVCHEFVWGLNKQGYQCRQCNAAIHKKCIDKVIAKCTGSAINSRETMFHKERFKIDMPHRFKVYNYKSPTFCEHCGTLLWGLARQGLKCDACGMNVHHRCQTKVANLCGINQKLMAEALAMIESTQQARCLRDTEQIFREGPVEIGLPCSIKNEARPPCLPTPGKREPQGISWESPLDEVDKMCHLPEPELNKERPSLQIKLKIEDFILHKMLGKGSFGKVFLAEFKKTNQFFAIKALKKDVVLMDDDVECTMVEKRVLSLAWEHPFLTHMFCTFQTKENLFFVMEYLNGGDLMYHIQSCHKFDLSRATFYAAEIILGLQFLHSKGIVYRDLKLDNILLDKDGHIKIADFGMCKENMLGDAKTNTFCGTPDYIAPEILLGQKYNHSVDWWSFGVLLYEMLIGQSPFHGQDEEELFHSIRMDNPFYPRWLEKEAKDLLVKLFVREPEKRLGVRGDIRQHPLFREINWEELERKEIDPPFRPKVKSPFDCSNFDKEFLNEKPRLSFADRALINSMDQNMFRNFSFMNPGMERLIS
# Protein kinase C eta type (Homo sapiens), sequence (P24723 whole entry): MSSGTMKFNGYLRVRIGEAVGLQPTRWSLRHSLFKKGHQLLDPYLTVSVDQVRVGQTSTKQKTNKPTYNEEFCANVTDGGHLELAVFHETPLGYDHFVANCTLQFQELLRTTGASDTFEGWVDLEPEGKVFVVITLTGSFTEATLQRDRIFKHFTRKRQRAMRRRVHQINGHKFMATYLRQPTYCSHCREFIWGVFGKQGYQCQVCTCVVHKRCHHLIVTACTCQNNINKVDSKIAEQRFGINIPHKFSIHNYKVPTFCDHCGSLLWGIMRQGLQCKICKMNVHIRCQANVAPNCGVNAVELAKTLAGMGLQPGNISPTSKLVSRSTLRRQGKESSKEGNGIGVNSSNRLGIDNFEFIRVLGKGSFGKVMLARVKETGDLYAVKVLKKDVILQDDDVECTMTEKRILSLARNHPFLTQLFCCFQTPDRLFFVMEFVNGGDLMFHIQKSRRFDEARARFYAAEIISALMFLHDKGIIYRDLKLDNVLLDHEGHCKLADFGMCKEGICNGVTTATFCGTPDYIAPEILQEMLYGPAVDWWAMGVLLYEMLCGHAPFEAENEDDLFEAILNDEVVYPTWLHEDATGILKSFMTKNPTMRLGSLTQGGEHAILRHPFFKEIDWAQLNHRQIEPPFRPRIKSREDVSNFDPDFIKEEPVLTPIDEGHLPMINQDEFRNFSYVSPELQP
smiles,measurement,setting,value
O=C1NC(=O)C(c2cn(CCCO)c3ncccc23)=C1c1cnccn1,residual activity,[1],87%
same,residual activity,[2],97%
same,residual activity,[3],77%
same,residual activity,[4],98%
same,residual activity,[5],74%
same,residual activity,[6],100%
same,residual activity,[7],87%
N#C/C(=C\c1ccc(O)c(O)c1)C(=O)NCc1ccccc1,residual activity,[1],82%
same,residual activity,[8],102%
same,residual activity,[9],72%
same,residual activity,[10],59%
Cc1cc(C)c(/C=C2\C(=O)Nc3ccccc32)[nH]1,residual activity,[2],103%
same,residual activity,[11],78%
same,residual activity,[12],104%
same,residual activity,[13],103%
same,residual activity,[5],78%
same,residual activity,[9],78%
O=C(Nc1nc2ccccc2n1CCN1CCOCC1)c1cccc([N+](=O)[O-])c1,residual activity,[12],100%
same,residual activity,[13],101%
same,residual activity,[4],83%
same,residual activity,[5],88%
same,residual activity,[6],78%
same,residual activity,[7],115%
COc1ccc(COc2ccc(Cc3cnc(N)nc3N)cc2OC)cc1,residual activity,[11],81%
same,residual activity,[14],77%
CN([C@@H](Cc1ccc(OS(=O)(=O)c2cccc3cnccc23)cc1)C(=O)N1CCN(c2ccccc2)CC1)S(=O)(=O)c1cccc2cnccc12,residual activity,[15],116%
same,residual activity,[1],100%
same,residual activity,[11],113%
same,residual activity,[8],79%
same,residual activity,[4],67%
same,residual activity,[16],79%
NCCNc1ncc(C(N)=O)c(Nc2cccc(C(F)(F)F)c2)n1,residual activity,[11],35%
same,residual activity,[14],8%
same,residual activity,[9],42%
same,residual activity,[10],11%
c1ccc(-c2cnc(Nc3ccc(OCCN4CCCC4)cc3)s2)cc1,residual activity,[2],115%
same,residual activity,[3],102%
same,residual activity,[12],122%
same,residual activity,[13],136%
same,residual activity,[4],70%
same,residual activity,[5],77%
same,residual activity,[9],120%
same,residual activity,[10],111%
same,residual activity,[6],102%
same,residual activity,[7],100%
same,residual activity,[17],72%
same,residual activity,[16],16%
COc1ccc(Cl)cc1NC(=O)Nc1cc(C)nc2ccccc12,residual activity,[2],89%
same,residual activity,[3],92%
same,residual activity,[18],88% (inactive)
same,residual activity,[19],86%
same,residual activity,[11],95%
same,residual activity,[14],87%
same,residual activity,[4],79%
same,residual activity,[5],88%
same,residual activity,[17],94%
same,residual activity,[16],129%
CN(C)S(=O)(=O)c1ccc2c(c1)/C(=C/c1cc3c([nH]1)CCCC3)C(=O)N2,residual activity,[2],93%
same,residual activity,[3],72%
same,residual activity,[18],99% (inactive)
same,residual activity,[19],114%
same,residual activity,[11],91%
same,residual activity,[12],99%
same,residual activity,[4],89%
same,residual activity,[5],80%
same,residual activity,[6],95%
same,residual activity,[7],82%
same,residual activity,[17],54%
same,residual activity,[16],48%
